# Laboratory results reported in PubChem BioAssay (NCI).
# Where “and” joins values, the source holds several entries; their conditions need not be identical. Equal values may be shown once. Compounds without any hit were thinned out: in the full panel of roughly 83,000, 20% have a hit.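 Step 1: grow cells in 96-well plates. Step 2: add test compound at a single concentration. Step 3: incubate 48 h. Step 4: record percent growth.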 Calls of active or inactive are those of the source. Rule for the calls: active = growth percent below 10; inactive = the rest.
# What was measured:
# Experiment in all cases: NCI-60 one-dose screen, 48 h (100 = growth as untreated, 0 = no growth, -100 = all killed)
# Details in all cases: 10 µM unless noted
# T-47D breast = test system: T-47D breast
# BT-549 breast = test system: BT-549 breast
# MDA-MB-435 melanoma = test system: MDA-MB-435 melanoma
# SW-620 colon = test system: SW-620 colon
# MCF7 breast = test system: MCF7 breast
# HCT-116 colon = test system: HCT-116 colon
# HCC-2998 colon = test system: HCC-2998 colon
# KM12 colon = test system: KM12 colon
# MDA-MB-468 breast = test system: MDA-MB-468 breast
SMILES,growth (T-47D breast),growth (BT-549 breast),growth (MDA-MB-435 melanoma),growth (SW-620 colon),growth (MCF7 breast),growth (HCT-116 colon),growth (HCC-2998 colon),growth (KM12 colon),growth (MDA-MB-468 breast)
Cc1cc(C(NC(=O)CCCCCNc2cccc3c2C(=O)N(C2CCC(=O)CC2=O)C3=O)c2cccc(N(C)C)c2)c(O)c2ncccc12 (stereo not given),4.11% (active),-8.92% (active),36.1% (inactive),23.7% (inactive),10.9% (inactive),13.8% (inactive),14.6% (inactive),15.3% (inactive),-24.4% (active)
C/C(=N\Nc1ccc(C(=O)O)cc1)c1cnn(-c2cc(=O)[nH]c3ccc(C)cc23)c1C,98.9% (inactive),88.4% (inactive),101% (inactive),110% (inactive),90.4% (inactive),95.2% (inactive),108% (inactive),99.9% (inactive),83.2% (inactive)
COc1cc(C2CC(c3ccc(Cl)cc3)=Nc3c(N)nc(N)nc3N2)ccc1Oc1nc(Nc2ccc(F)cc2)nc(N(C)C)n1 (stereo not given),71.3% (inactive),62.4% (inactive),44% (inactive),35.5% (inactive),2.22% (active),-5.37% (active),-3.35% (active),32% (inactive),-22.4% (active)
CC1=C(C)C(=O)C(NCCN2CCOCC2)=C(Br)C1=O,-58.6% (active),87.4% (inactive),-87.5% (active),32.7% (inactive),10.3% (inactive),-75.5% (active),101% (inactive),94.2% (inactive),-96.2% (active)
c1n[nH]cc1-c1nc2ccc3[nH]ncc3c2c2c1CC1(CCOCC1)CC2,13.5% (inactive),10.9% (inactive),29.3% (inactive),17.9% (inactive),31.8% (inactive),11.1% (inactive),41.1% (inactive),47.3% (inactive),5.4% (active)
COc1nc(N)ncc1-c1ccc2ncnc(N3CCc4cc(F)c(Cl)cc43)c2c1,-46.3% (active),19.9% (inactive),68.2% (inactive),34.3% (inactive),29.8% (inactive),-8.98% (active),12.2% (inactive),70% (inactive),-24.9% (active)
COc1ccc(N=Nc2c(N)nn3c(-c4ccc5c(c4)C=S=C5)ccnc23)cc1,3.67% (active),19.9% (inactive),83.8% (inactive),65.5% (inactive),31.1% (inactive),20.1% (inactive),48% (inactive),42.5% (inactive),16.6% (inactive)
O=C(CSc1nc2c(c(=O)[nH]1)CCCC2)Nc1ccccc1C(=O)O,105% (inactive),117% (inactive),109% (inactive),116% (inactive),85.9% (inactive),96.2% (inactive),123% (inactive),103% (inactive),100% (inactive)
COc1cc2cc(C(=O)N3C[C@@H](CCl)c4c3cc(OC(=O)N(CCC(=O)N3CCN(C)CC3)[C@H]3CCSSC3)c3ccccc43)[nH]c2c(OC)c1OC,8.8% (active),-81.1% (active),-48.5% (active),-42.4% (active),-79.9% (active),-41.4% (active),-94.3% (active),-29% (active),-91.5% (active)
NS(=O)(=O)c1cccc(Nc2nc(SCC(=O)c3ccc(F)cc3)nc3ccccc23)c1,-7.28% (active),-5.16% (active),-18% (active),27.4% (inactive),2.1% (active),5.03% (active),16% (inactive),-1.98% (active),-9.09% (active)
COC(=O)c1cc(C(=O)C(F)(F)F)n2c3ccccc3c3ccccc3c12,64.4% (inactive),85.9% (inactive),96.2% (inactive),83.9% (inactive),80.8% (inactive),48% (inactive),108% (inactive),100% (inactive),60.8% (inactive)
N#Cc1cc(-c2ccc3ncnc(N4CCc5cc(F)c(Cl)cc54)c3c2)cnc1N,25.8% (inactive),9.67% (active),39.2% (inactive),25.2% (inactive),4.81% (active),33.2% (inactive),50.1% (inactive),67.2% (inactive),-14.7% (active)
COc1ccc(-c2cc(C(=O)OCc3ccc(Br)cc3)nn2-c2ccc(S(C)(=O)=O)cc2)cc1OC,48.4% (inactive),74% (inactive),89.8% (inactive),99.2% (inactive),72.1% (inactive),83.4% (inactive),95.8% (inactive),93.1% (inactive),64% (inactive)
O=C1C=CC(=CC=C2N(Cc3ccc4ccccc4c3)c3ccccc3N2Cc2ccc3ccccc3c2)C=C1,5.78% (active) and 27.5% (inactive),9.59% (active) and 29.8% (inactive),12.5% (inactive) and 8.75% (active),29.1% (inactive) and 19.4% (inactive),15.7% (inactive) and 14.1% (inactive),10.7% (inactive) and 14.7% (inactive),21.1% (inactive) and 33.1% (inactive),33.8% (inactive) and 11.2% (inactive),-48.9% (active) and -28.9% (active)
CCCCCCCCc1ccc(C(=O)Nc2ccc(C)c(OP(=O)(O)O)c2)cc1,90% (inactive),88.9% (inactive),102% (inactive),103% (inactive),88.3% (inactive),106% (inactive),125% (inactive),95.5% (inactive),104% (inactive)
CC1(C)CC(=O)C2=C(C1)OC(N)=C(c1nc3ccccc3[nH]1)C2c1ccc(Cl)cc1 (stereo not given),72.3% (inactive) and 117% (inactive),57.5% (inactive) and 123% (inactive),60.5% (inactive) and 109% (inactive),81% (inactive) and 104% (inactive),56.4% (inactive) and 93.7% (inactive),63.4% (inactive) and 103% (inactive),76.9% (inactive) and 111% (inactive),36.7% (inactive) and 100% (inactive),47.3% (inactive) and 103% (inactive)
Cc1ccc(C(=O)Nc2cc(-c3ccncc3)cc(C(F)(F)F)c2)cc1C#Cc1cnc2cccnn12,81.6% (inactive),86.8% (inactive),33.9% (inactive),30.7% (inactive),45.9% (inactive),23.4% (inactive),63.5% (inactive),36.2% (inactive),92.7% (inactive)
NC1(c2ccc(-c3ccc4ncnc(NCc5ccccc5)c4c3)cn2)COC1,108% (inactive) and 107% (inactive),109% (inactive) and 106% (inactive),106% (inactive) and 107% (inactive),114% (inactive) and 106% (inactive),102% (inactive) and 99.5% (inactive),109% (inactive) and 116% (inactive),117% (inactive) and 113% (inactive),101% (inactive) and 88.5% (inactive),102% (inactive) and 103% (inactive)
O=C(Nc1ccc(Cl)c(C(F)(F)F)c1)N1CCN(c2cc(-c3cn(-c4ccccc4)nc3-c3cccc(O)c3)ccn2)CC1,-1.78% (active),-39.4% (active),-65.4% (active),16.6% (inactive),-22.2% (active),4.83% (active),6.31% (active),-8.11% (active),-34.8% (active)
O=C(N/N=C/c1c[nH]c2ccccc12)Nc1ccccc1Cl,44.9% (inactive),1.24% (active),2.02% (active),26.1% (inactive),1.71% (active),-12.7% (active),-22% (active),-44.2% (active),-21.3% (active)
